Our source for the growth values is PubChem BioAssay (NCI).

About 83,000 compounds went through this panel and 20% of them were active in at least one assay; those are over-represented in the sample as a whole.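 48-hour exposure, single concentration, 96-well plates; percent growth endpoint where 0 means no net growth. Active: below 10.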 Calls of active or inactive are those of the source.

This experiment concerns RPMI-8226 leukemia. The experiment can be described thus: NCI-60 one-dose screen, 48 h (100 = growth as untreated, 0 = no growth, -100 = all killed). The settings on record: 10 µM unless noted.
Consider `O=C(O)C(O)C(O)C(=O)O.[NH-]C1CCCCC1[NH-].[Pt+2]` (centres undefined), for which the growth was 110% (inactive).

Take `Cc1ccc(Nc2c(C(N)=O)cnc3ccc(-c4csc(N)n4)cc23)cc1`: the growth is 100% (inactive).

Take `CC(C)(C)n1cc(-c2ccnc(NCCNS(=O)(=O)c3ccccc3)c2)c(-c2cccc(O)c2)n1`: the growth was 22.2% (inactive).

Turning to `COC(=O)C12C3C(=O)N(c4ccc(OC)cc4)C(=O)C3C(c3cn(-c4ccccc4)nc3C)N1[C@H](c1cn(-c3ccccc3)nc1C)[C@@H]1C(=O)N(c3ccc(OC)cc3)C(=O)[C@@H]12` (some centres undefined), the growth is 106% (inactive).

For the molecule `CC/C(Cc1ccccc1)=C(/c1ccc(O)cc1)c1ccc(OCCN2CCCC2)cc1`, the growth is -44.1% (active).

Take `O=C(NC(Cc1ccccc1)C(=O)CCl)OCc1ccccc1` (centres undefined): the growth was 9.51% (active).

With `CCCCCC(=O)N(CCCC)CCCC`, the growth is 93.8% (inactive).

Turning to `COc1cccc(/C=C2/C(=O)N(Cc3ccco3)SC2=S)c1OC`, the growth was 74.2% (inactive).

`COc1ccc(-c2cc(/C=C3\C(=O)Nc4ccc(Cl)cc43)[nH]n2)cc1`: the growth is 61.6% (inactive).

`CCOC(=O)C(C#N)C1CCCCC1` (centres undefined): the growth is 99.1% (inactive).

In the case of `CC(C)[C@H]1COC(=O)N1[C@@H]1C(=O)N([C@@H](CCC(=O)N2CCN(C3CCCC3)CC2)C(=O)N[C@@H]2CCCc3ccccc32)[C@@H]1/C=C/c1cccc(Br)c1`, the growth is 14.6% (inactive).

Turning to `Nc1ccc(N2CCOCC2)cc1`, the growth was 112% (inactive).

Consider `COc1cccc(/C=C\C(=O)c2ccccc2)c1`, for which the growth was 6.17% (active).

Turning to `NS(=O)(=O)c1ccc(-n2ncc3c(=O)[nH]c(CN4CCN(c5cc6c(cc5F)c(=O)c(C(=O)O)cn6C5CC5)CC4)nc32)cc1`, the growth is 105% (inactive).
